Inconclusive results are not listed. Calls of active or inactive are those of the source. The calls were made as follows: active = hit-call score of the fitted dose curve at least 0.9, where 1 is the maximum; inconclusive = response in the unintended direction; inactive = score below 0.9.

Sequence of AR (gene 367) (P10275 whole entry, looked up): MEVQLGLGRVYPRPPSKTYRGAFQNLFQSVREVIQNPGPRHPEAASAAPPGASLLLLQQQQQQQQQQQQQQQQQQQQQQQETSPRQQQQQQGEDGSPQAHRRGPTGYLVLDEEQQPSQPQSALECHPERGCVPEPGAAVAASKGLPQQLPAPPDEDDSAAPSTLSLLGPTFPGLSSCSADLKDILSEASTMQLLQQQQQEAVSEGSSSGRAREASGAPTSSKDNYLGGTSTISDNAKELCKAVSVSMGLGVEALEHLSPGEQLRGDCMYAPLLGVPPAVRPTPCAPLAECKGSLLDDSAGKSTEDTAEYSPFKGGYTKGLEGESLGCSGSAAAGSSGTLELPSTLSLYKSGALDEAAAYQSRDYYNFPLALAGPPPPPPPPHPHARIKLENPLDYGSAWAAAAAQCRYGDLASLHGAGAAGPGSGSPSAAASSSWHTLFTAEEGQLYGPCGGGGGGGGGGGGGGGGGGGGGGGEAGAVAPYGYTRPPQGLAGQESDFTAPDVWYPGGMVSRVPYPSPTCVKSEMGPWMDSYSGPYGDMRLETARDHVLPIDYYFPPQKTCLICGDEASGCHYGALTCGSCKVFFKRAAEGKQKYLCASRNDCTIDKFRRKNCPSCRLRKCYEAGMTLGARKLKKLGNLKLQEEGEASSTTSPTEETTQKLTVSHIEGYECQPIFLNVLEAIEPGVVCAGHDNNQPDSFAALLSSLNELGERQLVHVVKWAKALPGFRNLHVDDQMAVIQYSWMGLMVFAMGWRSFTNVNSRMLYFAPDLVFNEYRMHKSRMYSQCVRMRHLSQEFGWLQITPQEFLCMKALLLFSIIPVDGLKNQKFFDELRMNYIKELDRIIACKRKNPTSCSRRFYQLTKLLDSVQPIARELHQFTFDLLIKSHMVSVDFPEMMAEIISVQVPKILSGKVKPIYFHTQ

The test concerns the target AR (gene 367) (UniProt P10275). The test is described as follows: ACEA_AR_antagonist_80hr: ACEA Biosciences xCELLigence Real-Time Cell Analysis on Androgen Receptor Antagonism for Proliferation (AID 2283787).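 Also: 22Rv1 human prostate cancer cells with growth followed by electrical impedance; hits lower the impedance growth signal relative to DMSO.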 Summed up: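 Impedance-based real-time growth of 22Rv1 prostate cells, read 80 h after dosing. Eight concentrations, 1:4 series, top 100 uM final (0.5% DMSO), n = 2; signal decrease scored against DMSO.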
Usually AC50 stands for the concentration giving half of the maximal activity seen. On to `COc1cc(OC)c2ccc(=O)oc2c1`, for which the AC50 is 3.3 µM (active).
As for `CC(C)(CO)CO`, the compound was classed as inactive.
For `CCCCCCOc1ccc(O)cc1`, the AC50 was 13.3 µM (active).
Take `CC1=CCC(C(C)(C)O)CC1` (stereo not drawn): the AC50 is 7.98 µM (active).
On to `COC(=O)c1cccc(C(=O)OC)c1`, for which the compound was called inactive.
On the same count and under the same terms, under `CC(C)(C)c1cccc(O)c1` stands “inactive”; under `CCCCCCCCCCOC(=O)c1ccccc1C(=O)OCCCCCCCC`, “inactive”.
Turning to `CC(CCO)CC(C)(C)C` (stereo not drawn), the result was inactive.

The values above are taken from PubChem BioAssay (EPA / NIEHS).
